Reference: PubChem BioAssay (EPA / NIEHS)
Records with an inconclusive call do not appear. The source made the active and inactive calls. How the source made its calls, unless noted: active means hit-call score of the fitted dose curve at least 0.9, where 1 is the maximum; inconclusive means response in the unintended direction; inactive means score below 0.9.

Assays:
[1] = ATG_CMV_CIS: Attagene CIS-FACTORIAL HepG2 Assay for human CMV (Internal Marker) (AID 2282928; active means hit-call score of the fitted dose curve at least 0.9, where 1 is the maximum; inactive means score below 0.9;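 further: endpoint acts as a background internal control marker rather than a target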); details: HepG2 CMV promoter reporter, transcription factor profiling; actives raise or lower the signal
How it was run: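 Cell system: HepG2, transiently transfected multiple reporter units under cis promoters. Exposure: 24 h. Detection: RT-PCR, FAM labeling, HpaI digestion, capillary electrophoresis. Analysis: bidirectional, DMSO baseline.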

[2] = ATG_TAL_CIS: Attagene CIS-FACTORIAL HepG2 Assay for human TAL Basal Promoter (AID 2282966; active means hit-call score of the fitted dose curve at least 0.9, where 1 is the maximum; inactive means score below 0.9;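 further: background control endpoint measuring basal TAL promoter reporter mRNA not a specific factor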); details: HepG2 Attagene cis-factorial TAL promoter reporter; actives raise or lower the signal
How it was run: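 Fluorescence of labelled reporter cDNA fragments, resolved by capillary electrophoresis, gave the readout. Human HepG2 liver cells carried transiently transfected cis-element reporter units and were treated for 24 hours; activity was fitted bidirectionally against DMSO.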

[3] = ATG_VDRE_CIS: Attagene CIS-FACTORIAL HepG2 Assay for human Vitamin D Receptor Element (VDRE) (AID 2282968; active means hit-call score of the fitted dose curve at least 0.9, where 1 is the maximum; inactive means score below 0.9); details: HepG2 VDRE cis-reporter transcription, actives raise or lower the signal
How it was run: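 HepG2 cells transiently transfected with cis-element reporter units, dosed 24 h; reporter mRNA measured by RT-PCR, 6-FAM labeling, HpaI digestion and capillary electrophoresis. Activity fitted bidirectionally against DMSO baseline.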

[4] = molecular target: Nuclear receptor subfamily 4 group A member 2 (Homo sapiens) (UniProt P43354); test: ATG_NURR1_TRANS: Attagene TRANS-FACTORIAL HepG2 Assay for human Nuclear Receptor Related Protein 1 (NURR1) (AID 2282985); details: HepG2 Attagene TRANS reporter, mRNA readout
How it was run: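 HepG2 cells transiently transfected with GAL4-UAS reporter units and chimeric NR-Gal4 constructs; chemical exposure 24 h. Reporter mRNA quantified by RT-PCR, fluorescent labelling and capillary electrophoresis; gain of signal fitted relative to DMSO baseline.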

[5] = ATG_NFI_CIS: Attagene CIS-FACTORIAL HepG2 Assay for human Nuclear Factor I (NFI) (AID 2282989; active means hit-call score of the fitted dose curve at least 0.9, where 1 is the maximum; inactive means score below 0.9); details: HepG2 cis-regulatory reporter, NFI response element transcription; actives raise or lower the signal
How it was run: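 HepG2 cells transiently transfected with cis-element-driven multiplexed reporter transcription units, dosed for 24 h. Reporter mRNA quantified by RT-PCR, fluorescent labelling, HpaI digestion and capillary electrophoresis; bidirectional fit versus DMSO baseline.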

[6] = molecular target: Peroxisome proliferator-activated receptor gamma (Homo sapiens) (UniProt P37231); test: ATG_PPARg_TRANS: Attagene TRANS-FACTORIAL HepG2 Assay for human Peroxisome Proliferator-activated Receptor-gamma (PPARg) (AID 2283007)
How it was run: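 Chimeric NR-Gal4 transactivation is measured in transiently transfected HepG2 cells by reporter mRNA induction at 24 h. Detection uses RT-PCR with fluorescent labelling and capillary electrophoresis; DMSO defines baseline.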

[7] = molecular target: Nuclear receptor subfamily 1 group I member 2 (Homo sapiens) (UniProt O75469); test: ATG_PXR_TRANS: Attagene TRANS-FACTORIAL HepG2 Assay for human Pregnane X Receptor (PXR) (AID 2283008)
How it was run: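 Fluorescence intensity of FAM-labelled, HpaI-digested reporter amplicons, separated by capillary electrophoresis, quantifies induction. HepG2 cells with PXR-Gal4 trans-reporter system were exposed 24 h; DMSO defines baseline.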

[8] = molecular target: Retinoic acid receptor RXR-alpha (Homo sapiens) (UniProt P19793); test: ATG_RXRa_TRANS: Attagene TRANS-FACTORIAL HepG2 Assay for human Retinoid X Receptor alpha (RXRa) (AID 2283012)
How it was run: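 Cells (HepG2) carried transiently transfected GAL4-responsive reporter units. Following a 24 h chemical incubation, reporter mRNA induction was read via RT-PCR fragment analysis; DMSO served as negative control and baseline.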

[9] = molecular target: human Thyroid Receptor alpha (THRa1), THRA (gene 7067) (UniProt P10827); test: ATG_THRa1_TRANS: Attagene TRANS-FACTORIAL HepG2 Assay for human Thyroid Receptor alpha (THRa1) (AID 2283014)
How it was run: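 Reporter transcript induction, read by capillary electrophoresis of 6-FAM-labelled RT-PCR products, reflects activity of a transfected THRa1-Gal4 fusion in HepG2 liver cells. Cells were dosed for 24 h; activity was fitted in the positive direction against DMSO.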

[10] = ATG_XTT_Cytotoxicity: Cytotoxicity Assessment in the Attagene TRANS-FACTORIAL HepG2 Assay (AID 2283584)
How it was run: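 Cells: human HepG2, transiently transfected with MRTU reporter constructs. Exposure 24 h. Readout: XTT, cell number. Baseline/neg ctrl DMSO; loss-of-signal scored.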

[11] = ACEA_ER_AUC_viability: ACEA Biosciences xCELLigence Real-Time Cell Analysis on Estrogen Receptor Agonism for Viability (AID 2283782);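 further: continuous compound exposure with impedance area under curve over 80 h; hit means loss of impedance signal meaning reduced cell growth or viability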
How it was run: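 T-47D human breast cells in phenol red-free RPMI1640 with 10% charcoal-stripped FBS were dosed with an 8-point 1:4 dilution series from 100 uM top final concentration, in duplicate. Impedance-based growth was followed for 80 h; AUC analysed versus DMSO.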

[12] = molecular target: Hepatocyte nuclear factor 6 (Homo sapiens) (UniProt Q9UBC0); test: ATG_HNF6_CIS: Attagene CIS-FACTORIAL HepG2 Assay for human Hepatocyte Nuclear Factor 6 (HNF6) (AID 2282952; active means hit-call score of the fitted dose curve at least 0.9, where 1 is the maximum; inactive means score below 0.9); details: HepG2 Attagene cis-factorial HNF6 reporter transcription; actives raise or lower the signal
How it was run: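 HepG2, transient MRTU transfection (cis promoters); 24 h chemical exposure; total RNA → oligo(dT) RT → PCR → 6-FAM labelling → HpaI cut → CE; bidirectional fit vs DMSO.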

[13] = ATG_PBREM_CIS: Attagene CIS-FACTORIAL HepG2 Assay for human Phenobarbital-responsive Enhancer Module (PBREM) (AID 2282955; active means hit-call score of the fitted dose curve at least 0.9, where 1 is the maximum; inactive means score below 0.9); details: HepG2 PBREM cis-reporter, Attagene multiplexed transcription; actives raise or lower the signal
How it was run: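 Multiplexed cis-reporter readout in human hepatoma HepG2 cells; PBREM-regulated transcript quantified after 24 h exposure by fluorescent RT-PCR fragment analysis. Signal changes up or down fitted relative to DMSO.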

[14] = ATG_PPRE_CIS: Attagene CIS-FACTORIAL HepG2 Assay for human Peroxisome Proliferator-activated Response Element (PPRE) (AID 2282958; active means hit-call score of the fitted dose curve at least 0.9, where 1 is the maximum; inactive means score below 0.9); details: HepG2 PPRE cis-element reporter, Attagene transcription factor profiling; actives raise or lower the signal
How it was run: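 DMSO served as negative control and baseline for bidirectional curve fitting. Signal came from PPRE-regulated reporter mRNA in HepG2 cells, measured 24 h post-dosing by RT-PCR, 6-FAM primer extension and capillary electrophoresis.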

[15] = ATG_M_06_TRANS: Attagene TRANS-FACTORIAL HepG2 Assay for M06 Transcription Factor (Internal Marker) (AID 2282983); details: HepG2 Attagene TRANS M06 internal marker reporter;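 further: reporter transcript level by RT-PCR then capillary electrophoresis fluorescence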
How it was run: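 Transfect HepG2 with MRTUs → dose compounds 24 h → isolate RNA, oligo(dT) RT → PCR with reporter primers → 6-FAM primer extension → HpaI digest → CE fragment analysis. Positive direction vs DMSO.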

[16] = ATG_M_32_TRANS: Attagene TRANS-FACTORIAL HepG2 Assay for M32 Transcription Factor (Internal Marker) (AID 2282984); details: HepG2 Attagene TRANS M32 internal marker reporter;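 further: transcript level of a background control reporter unit measured by RT-PCR and capillary electrophoresis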
How it was run: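 HepG2 cells transiently transfected with multiple GAL4-UAS reporter transcription units, dosed for 24 hours; reporter mRNA quantified by RT-PCR, 6-FAM primer extension, HpaI digestion and capillary electrophoresis. Gain-of-signal fitted versus DMSO baseline; internal background-control marker.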

[17] = ATG_NF_kB_CIS: Attagene CIS-FACTORIAL HepG2 Assay for human Nuclear Factor Kappa B (NF-kB) (AID 2282991; active means hit-call score of the fitted dose curve at least 0.9, where 1 is the maximum; inactive means score below 0.9); details: HepG2 Attagene cis-factorial NF-kB reporter mRNA; actives raise or lower the signal
How it was run: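 DMSO served as negative control and baseline for bidirectional curve fitting. Transiently transfected HepG2 cells were dosed for 24 h, then reporter transcripts were measured by RT-PCR with capillary electrophoresis detection.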

[18] = molecular target: Cellular tumor antigen p53 (Homo sapiens) (UniProt P04637); test: TOX21_p53_BLA_p2_ratio: Tox21 HCT-116 p53 Agonism Beta-lactamase Assay, Ratio, Phase 2 (AID 2283592)
How it was run: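 HCT116 p53-bla; 4000 cells/well; 5 h pre-incubation; cpd in DMSO, 217-fold dilution; 16 h 37C/5% CO2; CCF4-AM 2 h RT; Ex 405, Em 460/530 ratio; DMSO = baseline; positive fitting direction.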

[19] = ATG_GRE_CIS: Attagene CIS-FACTORIAL HepG2 Assay for human Glucocorticoid Response Elements (GRE) (AID 2282947; active means hit-call score of the fitted dose curve at least 0.9, where 1 is the maximum; inactive means score below 0.9); details: HepG2 GRE cis-reporter, Attagene multiplex mRNA; actives raise or lower the signal
How it was run: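 HepG2 cells transiently transfected with multiple cis-promoter reporter units measure endogenous TF activity; 24 h compound exposure. Reporter mRNA quantified by RT-PCR, FAM labelling, HpaI digestion and capillary electrophoresis; bidirectional fit vs DMSO baseline.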

[20] = molecular target: Cellular tumor antigen p53 (Homo sapiens) (UniProt P04637); test: TOX21_p53_BLA_p5_ratio: Tox21 HCT-116 p53 Agonism Beta-lactamase Assay, Ratio, Phase 5 (AID 2283599)
How it was run: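 HCT-116 cells carrying a p53-inducible beta-lactamase reporter were seeded at 4000 cells/well and dosed after 5 h with compound in DMSO (217-fold dilution). After 16 h at 37C, CCF4-AM substrate was added for 2 h, and the 460/530 nm emission ratio was scored as gain-of-signal versus DMSO.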

Measured: AC50

Chain of Hepatocyte nuclear factor 6 (Homo sapiens) (Q9UBC0 whole entry, looked up): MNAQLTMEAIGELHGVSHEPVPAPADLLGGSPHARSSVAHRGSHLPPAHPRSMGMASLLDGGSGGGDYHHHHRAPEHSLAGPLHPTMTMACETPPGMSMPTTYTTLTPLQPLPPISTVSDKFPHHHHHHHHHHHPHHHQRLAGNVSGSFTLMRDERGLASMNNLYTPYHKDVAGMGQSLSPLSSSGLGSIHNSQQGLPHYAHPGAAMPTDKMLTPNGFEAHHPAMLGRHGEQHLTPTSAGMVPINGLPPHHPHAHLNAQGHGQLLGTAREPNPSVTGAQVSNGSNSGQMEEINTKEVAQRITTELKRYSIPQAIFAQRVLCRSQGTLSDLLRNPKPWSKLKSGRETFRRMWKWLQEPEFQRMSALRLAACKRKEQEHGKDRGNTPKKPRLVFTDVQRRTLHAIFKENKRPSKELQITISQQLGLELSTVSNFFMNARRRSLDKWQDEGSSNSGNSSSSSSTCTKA
Chain of Peroxisome proliferator-activated receptor gamma (Homo sapiens) (P37231 whole entry, looked up, the tested form may be a part): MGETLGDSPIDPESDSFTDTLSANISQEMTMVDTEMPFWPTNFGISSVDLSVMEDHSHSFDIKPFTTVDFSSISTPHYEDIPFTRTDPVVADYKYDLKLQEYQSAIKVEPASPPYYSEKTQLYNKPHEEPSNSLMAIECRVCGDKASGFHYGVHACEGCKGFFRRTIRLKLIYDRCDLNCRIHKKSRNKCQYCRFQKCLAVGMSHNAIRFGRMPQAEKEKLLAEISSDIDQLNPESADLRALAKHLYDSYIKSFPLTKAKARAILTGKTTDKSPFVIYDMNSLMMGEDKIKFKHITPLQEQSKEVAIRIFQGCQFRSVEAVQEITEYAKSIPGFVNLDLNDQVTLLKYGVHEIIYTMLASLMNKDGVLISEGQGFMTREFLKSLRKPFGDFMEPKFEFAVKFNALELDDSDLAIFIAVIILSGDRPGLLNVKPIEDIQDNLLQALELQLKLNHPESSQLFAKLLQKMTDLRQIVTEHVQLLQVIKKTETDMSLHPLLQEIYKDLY
Chain of Nuclear receptor subfamily 4 group A member 2 (Homo sapiens) (P43354 whole entry, looked up, the tested form may be a part): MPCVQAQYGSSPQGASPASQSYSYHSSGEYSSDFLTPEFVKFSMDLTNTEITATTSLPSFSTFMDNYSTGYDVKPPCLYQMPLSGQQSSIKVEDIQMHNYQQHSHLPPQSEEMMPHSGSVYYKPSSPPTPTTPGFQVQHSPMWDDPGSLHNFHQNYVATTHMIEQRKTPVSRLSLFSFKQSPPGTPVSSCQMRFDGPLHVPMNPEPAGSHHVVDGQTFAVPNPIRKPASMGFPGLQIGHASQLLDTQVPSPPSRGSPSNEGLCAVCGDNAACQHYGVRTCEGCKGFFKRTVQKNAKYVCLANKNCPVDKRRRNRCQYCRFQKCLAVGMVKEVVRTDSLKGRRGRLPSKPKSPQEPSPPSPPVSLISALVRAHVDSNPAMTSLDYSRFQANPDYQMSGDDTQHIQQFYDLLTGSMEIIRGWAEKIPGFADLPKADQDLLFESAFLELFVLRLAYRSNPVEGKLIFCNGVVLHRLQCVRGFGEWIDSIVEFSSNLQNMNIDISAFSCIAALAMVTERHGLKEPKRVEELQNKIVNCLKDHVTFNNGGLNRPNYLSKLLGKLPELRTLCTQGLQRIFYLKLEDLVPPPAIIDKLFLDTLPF
Chain of Cellular tumor antigen p53 (Homo sapiens) (P04637 whole entry, looked up): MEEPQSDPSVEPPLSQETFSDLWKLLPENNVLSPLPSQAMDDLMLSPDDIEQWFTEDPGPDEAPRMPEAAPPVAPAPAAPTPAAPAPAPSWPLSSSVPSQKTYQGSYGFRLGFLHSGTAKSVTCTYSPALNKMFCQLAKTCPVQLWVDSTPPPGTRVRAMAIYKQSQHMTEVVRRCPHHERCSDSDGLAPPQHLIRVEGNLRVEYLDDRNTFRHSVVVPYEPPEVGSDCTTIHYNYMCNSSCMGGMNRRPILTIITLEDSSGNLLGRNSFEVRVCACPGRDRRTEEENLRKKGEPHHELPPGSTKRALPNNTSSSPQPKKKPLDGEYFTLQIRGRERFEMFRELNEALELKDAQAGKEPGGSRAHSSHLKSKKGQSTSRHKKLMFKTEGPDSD
Chain of Retinoic acid receptor RXR-alpha (Homo sapiens) (P19793 whole entry, looked up, the tested form may be a part): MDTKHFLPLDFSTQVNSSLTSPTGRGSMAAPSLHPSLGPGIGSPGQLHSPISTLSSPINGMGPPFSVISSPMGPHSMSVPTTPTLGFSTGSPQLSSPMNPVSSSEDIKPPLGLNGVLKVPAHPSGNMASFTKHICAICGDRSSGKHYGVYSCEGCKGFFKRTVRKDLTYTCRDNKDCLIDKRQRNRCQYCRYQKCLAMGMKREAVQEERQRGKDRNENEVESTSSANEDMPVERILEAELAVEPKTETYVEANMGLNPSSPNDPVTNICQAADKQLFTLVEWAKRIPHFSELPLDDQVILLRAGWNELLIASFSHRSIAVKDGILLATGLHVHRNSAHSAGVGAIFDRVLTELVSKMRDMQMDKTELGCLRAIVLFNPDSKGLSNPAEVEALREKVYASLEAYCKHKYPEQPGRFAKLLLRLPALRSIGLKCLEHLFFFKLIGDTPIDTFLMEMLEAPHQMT
Chain of human Thyroid Receptor alpha (THRa1), THRA (gene 7067) (P10827 whole entry, looked up, the tested form may be a part): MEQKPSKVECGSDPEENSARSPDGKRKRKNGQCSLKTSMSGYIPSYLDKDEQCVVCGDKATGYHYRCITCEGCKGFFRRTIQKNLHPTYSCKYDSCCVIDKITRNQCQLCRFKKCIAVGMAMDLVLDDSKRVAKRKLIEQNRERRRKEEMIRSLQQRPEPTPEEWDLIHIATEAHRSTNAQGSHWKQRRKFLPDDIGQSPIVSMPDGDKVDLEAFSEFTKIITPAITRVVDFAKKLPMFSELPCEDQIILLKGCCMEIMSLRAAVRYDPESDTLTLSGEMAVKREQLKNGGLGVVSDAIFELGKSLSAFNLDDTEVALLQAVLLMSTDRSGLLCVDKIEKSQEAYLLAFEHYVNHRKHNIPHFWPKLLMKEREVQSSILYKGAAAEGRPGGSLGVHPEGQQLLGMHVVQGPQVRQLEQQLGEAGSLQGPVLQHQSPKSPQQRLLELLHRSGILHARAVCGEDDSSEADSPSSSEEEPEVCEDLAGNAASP
Chain of Nuclear receptor subfamily 1 group I member 2 (Homo sapiens) (O75469 whole entry, looked up, the tested form may be a part): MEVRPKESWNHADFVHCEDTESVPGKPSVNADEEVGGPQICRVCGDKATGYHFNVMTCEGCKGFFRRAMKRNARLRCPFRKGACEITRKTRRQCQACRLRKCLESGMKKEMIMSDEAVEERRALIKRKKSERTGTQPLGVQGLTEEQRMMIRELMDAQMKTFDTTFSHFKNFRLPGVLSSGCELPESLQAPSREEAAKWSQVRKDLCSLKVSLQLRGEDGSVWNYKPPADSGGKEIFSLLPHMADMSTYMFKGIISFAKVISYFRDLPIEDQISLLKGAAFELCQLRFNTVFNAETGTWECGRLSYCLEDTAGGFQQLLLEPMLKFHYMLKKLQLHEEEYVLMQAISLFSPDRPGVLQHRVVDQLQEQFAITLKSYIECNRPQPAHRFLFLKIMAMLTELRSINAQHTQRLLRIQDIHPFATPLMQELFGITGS

[Cl-].[Cl-].[Cl-].[Yb+3]
inactive: [1] | [2] | [3] | [4] | [5] | [6] | [7] | [8] | [9] | [10] | [11]

CC(C)[C@@H](C(=O)O[C@@H](C#N)c1cccc(Oc2ccccc2)c1)c1ccc(Cl)cc1
active: [7] 0.752 µM
not listed: [3] | [8] | [10] | [11] | [19] | [20]
inactive: all other assays above

O=[N+]([O-])c1ccc(Cl)cc1
inactive: [19] | [3] | [16] | [4] | [5] | [17] | [8] | [10] | [18] | [20] | [11]

O=S(=O)(O)OOS(=O)(=O)O
not listed: [7] | [8] | [13] | [18] | [19] | [20]
inactive: all other assays above

C[N+](C)(C)CC(=O)O
inactive: [12] | [14] | [2] | [16] | [5] | [8] | [10]
active: [11] 25.6 µM

CCOC(=O)COc1ccc(Cl)cc1Cl
inactive: [19] | [12] | [13] | [2] | [15] | [16] | [5] | [17] | [7] | [10] | [18]
